This passage reports residual activity results from ChEMBL document CHEMBL2218924, “A broad activity screen in support of a chemogenomic map for kinase signalling research and drug discovery” (Biochem J, 2013).

Assay [1] deals with T1, Ephrin type-B receptor 1 (Homo sapiens) (UniProt P54762).
T1 sequence (whole entry): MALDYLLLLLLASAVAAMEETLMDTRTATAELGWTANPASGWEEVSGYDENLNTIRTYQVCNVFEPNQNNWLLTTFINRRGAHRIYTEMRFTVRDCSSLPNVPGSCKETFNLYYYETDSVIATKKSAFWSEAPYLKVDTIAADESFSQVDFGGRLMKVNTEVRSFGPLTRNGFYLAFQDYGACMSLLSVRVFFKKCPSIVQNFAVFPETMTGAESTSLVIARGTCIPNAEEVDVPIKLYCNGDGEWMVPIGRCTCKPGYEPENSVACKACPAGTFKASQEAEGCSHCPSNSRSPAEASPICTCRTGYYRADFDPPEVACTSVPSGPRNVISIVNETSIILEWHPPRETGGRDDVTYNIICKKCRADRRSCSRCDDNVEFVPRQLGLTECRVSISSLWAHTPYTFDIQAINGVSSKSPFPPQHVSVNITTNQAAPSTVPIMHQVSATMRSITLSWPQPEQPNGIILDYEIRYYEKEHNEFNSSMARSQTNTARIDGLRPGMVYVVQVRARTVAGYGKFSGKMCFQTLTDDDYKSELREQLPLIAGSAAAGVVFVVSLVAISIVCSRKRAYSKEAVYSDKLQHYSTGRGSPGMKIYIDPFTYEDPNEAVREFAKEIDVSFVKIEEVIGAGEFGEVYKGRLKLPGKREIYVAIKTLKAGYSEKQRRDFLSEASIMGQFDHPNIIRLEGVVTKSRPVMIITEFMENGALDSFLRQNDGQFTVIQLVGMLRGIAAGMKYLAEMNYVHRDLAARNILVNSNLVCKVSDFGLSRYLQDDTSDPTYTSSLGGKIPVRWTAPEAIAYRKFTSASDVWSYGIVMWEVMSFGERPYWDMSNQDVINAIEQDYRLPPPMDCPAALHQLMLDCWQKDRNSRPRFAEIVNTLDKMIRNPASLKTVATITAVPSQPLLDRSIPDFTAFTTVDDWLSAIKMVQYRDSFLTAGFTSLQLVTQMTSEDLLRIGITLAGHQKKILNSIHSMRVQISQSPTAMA
The settings on record: at 10 µM.

Assay [2] addresses T2, Ephrin type-B receptor 2 (Homo sapiens) (UniProt P29323).
T2 sequence (whole entry): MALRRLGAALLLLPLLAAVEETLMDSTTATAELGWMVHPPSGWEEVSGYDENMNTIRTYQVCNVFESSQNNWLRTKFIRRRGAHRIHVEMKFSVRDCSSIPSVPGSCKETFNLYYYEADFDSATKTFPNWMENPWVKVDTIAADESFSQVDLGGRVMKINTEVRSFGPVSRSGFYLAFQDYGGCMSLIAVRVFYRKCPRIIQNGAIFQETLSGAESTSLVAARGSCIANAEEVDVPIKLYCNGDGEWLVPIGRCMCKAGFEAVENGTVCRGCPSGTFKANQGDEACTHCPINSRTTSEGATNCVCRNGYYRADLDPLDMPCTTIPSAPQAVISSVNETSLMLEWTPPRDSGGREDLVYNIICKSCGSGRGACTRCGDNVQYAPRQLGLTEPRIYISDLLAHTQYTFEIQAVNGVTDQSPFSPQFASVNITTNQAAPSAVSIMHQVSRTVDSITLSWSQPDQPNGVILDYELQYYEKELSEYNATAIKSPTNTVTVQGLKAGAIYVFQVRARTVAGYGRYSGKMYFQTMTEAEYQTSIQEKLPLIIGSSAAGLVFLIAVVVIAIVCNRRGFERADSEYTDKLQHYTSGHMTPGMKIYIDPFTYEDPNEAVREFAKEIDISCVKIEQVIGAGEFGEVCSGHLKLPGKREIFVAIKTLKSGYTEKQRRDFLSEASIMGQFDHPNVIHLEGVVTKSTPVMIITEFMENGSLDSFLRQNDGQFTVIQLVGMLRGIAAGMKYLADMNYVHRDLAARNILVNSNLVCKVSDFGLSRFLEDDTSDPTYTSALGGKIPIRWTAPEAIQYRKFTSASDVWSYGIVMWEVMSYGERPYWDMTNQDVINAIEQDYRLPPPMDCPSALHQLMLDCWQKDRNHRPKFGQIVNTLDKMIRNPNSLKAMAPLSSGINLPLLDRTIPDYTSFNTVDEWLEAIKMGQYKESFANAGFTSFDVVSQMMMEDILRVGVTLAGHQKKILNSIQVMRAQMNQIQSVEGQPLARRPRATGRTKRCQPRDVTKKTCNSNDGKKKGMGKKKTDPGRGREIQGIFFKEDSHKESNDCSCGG
The following applies: at 1 µM.

Assay [3] concerns the target T2, Ephrin type-B receptor 2 (Homo sapiens). The settings on record: at 10 µM.
Assay [4] has as its target T3, Ephrin type-B receptor 3 (Homo sapiens) (UniProt P54753).
T3 sequence (whole entry): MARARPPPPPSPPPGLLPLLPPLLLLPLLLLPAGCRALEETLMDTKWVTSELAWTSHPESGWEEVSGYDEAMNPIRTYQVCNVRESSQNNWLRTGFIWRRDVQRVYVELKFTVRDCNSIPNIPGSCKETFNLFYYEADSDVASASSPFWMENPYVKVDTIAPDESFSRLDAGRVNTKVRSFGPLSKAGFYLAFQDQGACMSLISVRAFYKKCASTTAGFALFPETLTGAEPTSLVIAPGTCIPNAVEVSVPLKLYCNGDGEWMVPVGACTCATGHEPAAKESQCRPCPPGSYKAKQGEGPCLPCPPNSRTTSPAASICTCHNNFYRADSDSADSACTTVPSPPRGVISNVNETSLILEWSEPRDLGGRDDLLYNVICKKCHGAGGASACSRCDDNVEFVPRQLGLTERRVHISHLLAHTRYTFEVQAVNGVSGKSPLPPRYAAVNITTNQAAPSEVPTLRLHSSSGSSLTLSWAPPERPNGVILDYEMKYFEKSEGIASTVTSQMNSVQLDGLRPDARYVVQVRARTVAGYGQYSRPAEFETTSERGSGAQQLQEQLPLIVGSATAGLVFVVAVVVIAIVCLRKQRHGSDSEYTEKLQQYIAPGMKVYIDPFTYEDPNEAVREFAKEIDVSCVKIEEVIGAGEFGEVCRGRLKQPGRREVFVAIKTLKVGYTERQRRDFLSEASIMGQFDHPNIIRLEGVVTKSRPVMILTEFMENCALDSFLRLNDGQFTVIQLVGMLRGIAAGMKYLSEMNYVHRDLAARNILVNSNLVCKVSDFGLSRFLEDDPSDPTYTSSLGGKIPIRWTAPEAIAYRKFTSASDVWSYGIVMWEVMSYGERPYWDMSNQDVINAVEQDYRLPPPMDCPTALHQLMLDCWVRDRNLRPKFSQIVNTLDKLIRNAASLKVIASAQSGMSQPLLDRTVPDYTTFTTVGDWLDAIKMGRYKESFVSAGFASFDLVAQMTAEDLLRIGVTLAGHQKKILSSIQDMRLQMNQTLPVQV
The settings on record: at 1 µM.

The target in assay [5] is T3, Ephrin type-B receptor 3 (Homo sapiens). The following applies: at 10 µM.
The target of assay [6] is T4, Ephrin type-B receptor 4 (Homo sapiens) (UniProt P54760).
T4 sequence (whole entry): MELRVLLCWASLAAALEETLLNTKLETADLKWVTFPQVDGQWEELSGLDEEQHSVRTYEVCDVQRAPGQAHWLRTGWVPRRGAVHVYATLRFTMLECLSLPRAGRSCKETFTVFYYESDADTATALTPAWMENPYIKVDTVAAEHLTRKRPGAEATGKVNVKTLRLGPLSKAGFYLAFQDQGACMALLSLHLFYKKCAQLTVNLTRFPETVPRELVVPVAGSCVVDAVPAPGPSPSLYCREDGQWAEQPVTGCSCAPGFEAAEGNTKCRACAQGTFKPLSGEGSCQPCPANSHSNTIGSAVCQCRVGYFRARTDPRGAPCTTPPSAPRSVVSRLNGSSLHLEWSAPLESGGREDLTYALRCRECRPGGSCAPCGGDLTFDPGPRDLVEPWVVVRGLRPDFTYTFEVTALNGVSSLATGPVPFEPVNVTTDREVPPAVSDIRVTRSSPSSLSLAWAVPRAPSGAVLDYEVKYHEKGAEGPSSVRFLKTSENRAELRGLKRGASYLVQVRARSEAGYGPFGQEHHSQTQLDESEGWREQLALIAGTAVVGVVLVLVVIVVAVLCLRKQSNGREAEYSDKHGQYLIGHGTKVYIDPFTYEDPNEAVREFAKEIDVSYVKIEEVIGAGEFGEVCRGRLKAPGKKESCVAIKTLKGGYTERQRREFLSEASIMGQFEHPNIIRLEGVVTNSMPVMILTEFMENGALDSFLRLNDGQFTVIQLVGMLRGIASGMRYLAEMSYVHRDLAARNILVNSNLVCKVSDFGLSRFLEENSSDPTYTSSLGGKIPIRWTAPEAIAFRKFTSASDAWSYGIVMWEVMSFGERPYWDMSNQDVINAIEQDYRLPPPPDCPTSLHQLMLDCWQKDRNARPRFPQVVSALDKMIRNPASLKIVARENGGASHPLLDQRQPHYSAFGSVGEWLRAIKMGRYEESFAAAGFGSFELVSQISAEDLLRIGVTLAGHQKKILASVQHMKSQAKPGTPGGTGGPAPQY
The following applies: at 1 µM.

In assay [7] the target is T4, Ephrin type-B receptor 4 (Homo sapiens). The following applies: at 10 µM.
The target in assay [8] is Receptor tyrosine-protein kinase erbB-4 (Homo sapiens) (UniProt Q15303). The settings on record: at 1 µM.
For assay [9] the target is unchanged. The following applies: at 10 µM.
Assay [10] concerns the target Focal adhesion kinase 1 (Homo sapiens) (UniProt Q05397). The following applies: at 1 µM.

Receptor tyrosine-protein kinase erbB-4 (Homo sapiens), sequence (Q15303 whole entry): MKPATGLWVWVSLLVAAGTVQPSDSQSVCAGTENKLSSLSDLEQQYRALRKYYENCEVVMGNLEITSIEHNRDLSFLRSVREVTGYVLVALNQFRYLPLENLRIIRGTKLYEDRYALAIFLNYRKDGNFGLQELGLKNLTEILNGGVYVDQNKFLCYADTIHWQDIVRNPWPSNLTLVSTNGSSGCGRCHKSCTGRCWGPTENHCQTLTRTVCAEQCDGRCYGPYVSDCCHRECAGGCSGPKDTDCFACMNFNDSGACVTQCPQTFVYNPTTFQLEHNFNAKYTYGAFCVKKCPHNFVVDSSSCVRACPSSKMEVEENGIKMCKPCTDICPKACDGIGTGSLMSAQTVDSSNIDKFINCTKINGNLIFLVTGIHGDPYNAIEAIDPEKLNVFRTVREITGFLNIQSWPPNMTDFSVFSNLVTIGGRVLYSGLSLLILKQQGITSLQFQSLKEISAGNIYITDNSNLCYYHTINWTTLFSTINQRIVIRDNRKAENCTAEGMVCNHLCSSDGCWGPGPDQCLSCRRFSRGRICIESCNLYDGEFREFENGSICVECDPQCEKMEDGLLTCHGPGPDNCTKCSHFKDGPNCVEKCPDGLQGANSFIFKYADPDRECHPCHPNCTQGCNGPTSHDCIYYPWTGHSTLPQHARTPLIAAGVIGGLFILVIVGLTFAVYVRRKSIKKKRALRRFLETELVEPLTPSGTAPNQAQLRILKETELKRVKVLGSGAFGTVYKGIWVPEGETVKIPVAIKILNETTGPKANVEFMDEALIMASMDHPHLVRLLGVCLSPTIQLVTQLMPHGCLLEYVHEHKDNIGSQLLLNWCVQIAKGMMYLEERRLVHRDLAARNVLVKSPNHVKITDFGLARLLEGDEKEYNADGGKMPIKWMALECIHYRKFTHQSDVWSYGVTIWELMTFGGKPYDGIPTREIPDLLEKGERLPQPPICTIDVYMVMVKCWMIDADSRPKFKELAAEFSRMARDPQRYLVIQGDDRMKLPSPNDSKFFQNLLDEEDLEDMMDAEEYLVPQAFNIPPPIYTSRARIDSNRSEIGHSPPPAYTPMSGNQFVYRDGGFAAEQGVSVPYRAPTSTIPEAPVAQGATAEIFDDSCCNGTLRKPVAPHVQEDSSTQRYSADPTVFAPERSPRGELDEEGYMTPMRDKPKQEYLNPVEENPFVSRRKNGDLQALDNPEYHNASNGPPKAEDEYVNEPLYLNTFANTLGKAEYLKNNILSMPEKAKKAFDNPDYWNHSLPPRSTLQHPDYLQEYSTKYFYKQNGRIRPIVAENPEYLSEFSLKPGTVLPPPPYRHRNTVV
Focal adhesion kinase 1 (Homo sapiens), sequence (Q05397 2-1052 limits assumed): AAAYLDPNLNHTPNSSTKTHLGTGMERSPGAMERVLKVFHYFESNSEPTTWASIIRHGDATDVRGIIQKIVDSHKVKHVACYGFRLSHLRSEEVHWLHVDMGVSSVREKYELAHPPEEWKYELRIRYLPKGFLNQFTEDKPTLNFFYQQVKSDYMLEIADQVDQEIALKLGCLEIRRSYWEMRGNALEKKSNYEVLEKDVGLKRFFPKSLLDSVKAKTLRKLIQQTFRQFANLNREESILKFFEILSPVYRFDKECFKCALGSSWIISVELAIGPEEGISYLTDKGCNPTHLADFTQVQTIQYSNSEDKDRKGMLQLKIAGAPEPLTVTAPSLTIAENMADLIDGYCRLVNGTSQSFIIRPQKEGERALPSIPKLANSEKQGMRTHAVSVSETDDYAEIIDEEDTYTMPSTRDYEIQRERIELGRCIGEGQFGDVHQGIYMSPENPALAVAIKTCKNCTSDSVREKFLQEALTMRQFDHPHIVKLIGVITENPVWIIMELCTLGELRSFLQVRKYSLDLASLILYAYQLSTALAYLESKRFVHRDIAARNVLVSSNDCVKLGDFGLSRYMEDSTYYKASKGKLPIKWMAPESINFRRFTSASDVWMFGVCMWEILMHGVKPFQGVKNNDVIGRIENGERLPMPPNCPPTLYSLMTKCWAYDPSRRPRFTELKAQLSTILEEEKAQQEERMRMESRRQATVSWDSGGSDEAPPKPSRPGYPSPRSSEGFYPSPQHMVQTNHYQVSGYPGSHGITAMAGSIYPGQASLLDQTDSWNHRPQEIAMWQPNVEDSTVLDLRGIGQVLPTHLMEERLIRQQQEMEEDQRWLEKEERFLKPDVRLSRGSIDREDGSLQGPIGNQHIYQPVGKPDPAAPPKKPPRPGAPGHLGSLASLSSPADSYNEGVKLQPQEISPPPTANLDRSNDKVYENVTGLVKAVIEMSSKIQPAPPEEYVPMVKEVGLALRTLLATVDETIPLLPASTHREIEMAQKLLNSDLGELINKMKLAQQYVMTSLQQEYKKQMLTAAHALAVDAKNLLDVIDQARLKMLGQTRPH

Take `O=C1NC(=O)/C(=C/c2ccc3c(c2)OC(F)(F)O3)S1`: the residual activity was 106% in assay [1]; 108% in assay [2]; 110% in assay [3]; 125% (inactive) in [4]; 109% in assay [5]; 118% in assay [6]. In addition, the residual activity in assay [7] turned out to be 121%; in assay [8], 98%; in assay [9] it was 101%; in assay [10] it was 112%.
